# An excerpt weighted towards active compounds, which were near 4.2% of everything screened.
# VDR inhibitor: inhibitors of human vitamin D receptor | P11473 | 400,000 tested, 0.93% active | Potency, µM, for inactives: max response, negative = inhibition, hits mostly inhibitors | VDR-SRC2-3 peptide fluorescence polarization, 2 h
#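 Fluorescence polarization assay of small-molecule disruption of VDR binding to coregulator peptide SRC2-3. Compounds and controls pin-transferred, then read after 2 h incubation at ambient room temperature.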
# Sfp PPTase inh: Sfp phosphopantetheinyl transferase inhibition. AID 1490. Potency, µM, inactives show largest response in the series, negative = inhibition, actives largely listed as inhibitors. Biochemical Sfp PPTase activity, qHTS. 310,000 tested, 3.5% active;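 note: the enzyme is Sfp with the accession as filed and its product quenches rhodamine fluorescence; 0% = enzyme reaction without inhibitor and -100% = no enzyme wells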
#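 Sfp 15 nM + cpd, 15 min RT; start w/ rhodamine-CoA 5 uM, BHQ-2-YbbR 12.5 uM (final); 50 mM Hepes pH 7.6, 10 mM MgCl2, 0.01% NP-40, 0.01% BSA; read 525/598 nm at 0 and 30 min.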
# 12-LOX inh: inhibitors of human 12S-lipoxygenase ALOX12; P18054; purified 12hLO, xylenol orange hydroperoxide absorbance; Potency, µM (titrated, usually from 108 µM), for the others: top-dose activity change, negative = inhibition, usual class: inhibitors; 580,000 tested, 1.1% active
#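 Purified human 12hLO (150 nM final) in 25 mM Hepes, 0.01% Triton X-100, pH 7.0 was preincubated 15 min at room temperature with compound. Then 40 uM arachidonic acid was added, 30 min. Hydroperoxide was read by Fe-XO absorbance ratio 573/405 nm.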
# PLK1 PBD inh: inhibitors of human PLK1 polo-box domain binding | P53350 | Plk1 PBD binding of FITC phosphopeptide, fluorescence polarization | Potency, µM, for inactives: max response, negative = inhibition, usual class: inhibitors | 360,000 tested, 2.8% active | AID 720504; note: series mostly up to about 57 µM; nearly all actives have a fitted effect of over 65% in size
# Target sequence (P53350 whole entry, looked up, the tested form may be a part): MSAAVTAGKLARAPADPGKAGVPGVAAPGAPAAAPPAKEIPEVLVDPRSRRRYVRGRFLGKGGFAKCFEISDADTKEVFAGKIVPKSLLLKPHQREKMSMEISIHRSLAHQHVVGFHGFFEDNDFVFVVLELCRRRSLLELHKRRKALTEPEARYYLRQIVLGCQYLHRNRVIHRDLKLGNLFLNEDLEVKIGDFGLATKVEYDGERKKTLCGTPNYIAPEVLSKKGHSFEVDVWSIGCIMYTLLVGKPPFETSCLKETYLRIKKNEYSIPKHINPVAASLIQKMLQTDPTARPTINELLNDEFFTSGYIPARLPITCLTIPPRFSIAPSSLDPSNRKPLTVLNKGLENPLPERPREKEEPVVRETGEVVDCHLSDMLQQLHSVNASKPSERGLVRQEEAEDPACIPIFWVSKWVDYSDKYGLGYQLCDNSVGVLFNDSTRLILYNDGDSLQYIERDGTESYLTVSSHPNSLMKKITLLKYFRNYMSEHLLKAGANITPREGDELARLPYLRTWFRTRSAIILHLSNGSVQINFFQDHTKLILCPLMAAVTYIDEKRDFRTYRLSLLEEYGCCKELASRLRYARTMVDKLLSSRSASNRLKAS
# Starred values were filed as active, the others as inactive; ? = inconclusive; . = not tested or not shown; ! = not confirmed by another sample; [ ] = another dose, or the depositor's remark. Calls come from the whole dose curve; as a rule, active = well fitted curve in the direction sought with a large enough effect; inconclusive = small, poorly fitted or top-dose-only effect, or another doubt; inactive = no such curve, though single readings can be large; an effect the other way counts as inactive or inconclusive. Unless noted, % is set by controls: 0 for no effect and ±100 for the full control effect; potency is the fitted concentration of half-maximal effect.
SMILES,VDR inhibitor,Sfp PPTase inh,12-LOX inh,PLK1 PBD inh
COc1ccnc(-c2nnc3ccc(N4CCc5ccccc5CC4)nn23)c1,.,.,50µM*,.
CCN(Cc1ccccc1)S(=O)(=O)c1ccc(C(=O)N(CCCN(C)C)c2nc3cc4c(cc3s2)OCO4)cc1,-2%,56µM*,?,0%
Cc1c(C(=O)N(C)Cc2nc3ccsc3c(=O)[nH]2)cnn1-c1ccc(F)cc1F,.,.,4%,.
O=C(O)CC(CC(=O)Nc1nncs1)c1ccccc1 (configuration not stated),5%,21%,0%,-8%
C#CCOCCOCCOCCNc1nc(N2CCN(C(=O)[C@H]([C@@H](C)CC)n3cc([C@@H](N)CO)nn3)CC2)nc(N2CCN(C(=O)[C@H](Cc3cc4ccccc4[nH]3)n3cc([C@@H](N)C(C)CC)nn3)CC2)n1 (some centres not stated),.,50µM*,.,.
CN(c1cccc(NC(=O)c2ccc(N(C)S(=O)(=O)c3ccccc3)cc2)c1)S(C)(=O)=O,?,17%,-1%,12µM*
COc1ccc(Nc2cccccc2=O)cc1,-1%,12%,?,1%
Cc1ccc(CCN2CCC3(Cc4ccccc4CNC3=O)C2)cc1 (configuration not stated),.,.,13µM*,.
CCCCc1c(-c2ccccc2OC)ncn1Cc1ccccc1C,.,.,28µM*,.
COc1ccccc1N(C1=NCCCS1)S(=O)(=O)c1ccc(C(C)(C)C)cc1,-10%,6%,-1%,-21%
CCn1c2ccccc2c2cc(CN3CCN(Cc4ccccc4C)CC3)ccc21,-15%,.,-31%,.
COc1ccc(-n2nc(C3CCCN(C(C)=O)C3)[nH]c2=O)cc1 (configuration not stated),.,.,3%[176 µM],.
CC(/C=C/c1ccccc1)=N\NC(N)=S,-3%,-10%,11µM*,?
O=c1c(-c2ccco2)[n+]([O-])c2ccccc2n1OCc1ccccc1,-29%,?,40µM*,?
CC1CCN(C(=O)CSc2nnc(-c3cc4ccccc4cc3O)n2Cc2ccco2)CC1,1%,28µM*,-18%,-9%
Nc1ccc2nc(N)sc2c1,3%,.,4%,2%
COC(=O)c1ccc(OCC2c3cc(OC)c(OC)cc3CCN2C(=O)Cc2ccc(OC)c(OC)c2)cc1 (configuration not stated),-5%,.,6%,.
NC(=O)c1ccc(-c2nnn(CC(=O)N(C3CCCCC3)C3CCS(=O)(=O)C3)n2)cc1 (configuration not stated),17%,.,6%,3%
C/C(=N/NC(=O)c1ccccn1)c1ccncc1,-17%,56µM*,74%,-9%
Clc1ccc(-c2csc(N3CCSCC3)n2)cc1,-29%,-3%,-5%,24µM*
Cc1ccccc1C(=O)Nc1ccc2nc(N3CCN(C4CCCCC4)CC3)cc(C(=O)O)c2c1,.,.,6.3µM*,.
COc1cccc(N2C(=O)N[C@@H]3CCN(S(=O)(=O)c4ccccc4)[C@@H]3C2=O)c1,.,.,22%[176 µM],.
O=C1NN(c2ccccc2)C(=O)/C1=C/c1ccc(Sc2cccc3ccccc23)o1,?,?,?,12µM*
CCCCCNC(=O)c1ccc2c(c1)nc(C)n2-c1cccc(C)c1,-7%,.,-13%,.
CCCOc1ccc(C(C)=O)cc1Cc1c(O)nc(SC)[nH]c1=O,-12%,20%,-3%,-5%
SMILES,VDR inhibitor,Sfp PPTase inh,12-LOX inh,PLK1 PBD inh
COCCNc1nc(-c2ccc(C(=O)N(C)C)cc2)nc2ccccc12,23%,6%,?,.
Cc1ccsc1C(C(=O)NC(C)(C)C)N(Cc1ccco1)C(=O)c1csnn1 (configuration not stated),-12%,3%,1%,-5%
CN(C)CC1(O)CCCN(Cc2ccc(-c3ccc(Cl)cc3)o2)C1 (configuration not stated),.,.,34%,.
CC(C)(C)c1nnc(NS(=O)(=O)c2ccc(F)cc2)s1,79µM*,.,?,9.5µM*
COc1cc(CNCCCN2CCOCC2)ccc1OCC(=O)NC(C)(C)C,15%,2%,-1%,-1%
O=C(Nc1ccccc1)/C(=C\c1ccc2c(c1)OCO2)NC(=O)c1ccco1,-29%,13%,-4%,24µM*
Cc1ccc2cc(CN(C(=O)c3ccco3)c3cccc(C)c3C)c(=O)[nH]c2c1,?,32µM*,-11%,?
C=CCOc1ccccc1/C=c1\sc2nc(=O)c(C)nn2c1=O,71µM*,?,?,?
O=C(NCC(=O)N(c1ccc(F)cc1)C(C(=O)NC1CCCCC1)c1ccncc1)c1ccco1 (configuration not stated),-7%,10%,6%,2%
Cc1cccc(S(=O)(=O)N(C)C[C@@H]2OCc3cnnn3CCCC(=O)N([C@@H](C)CO)C[C@@H]2C)c1,.,.,73%,2%
CCCOC(c1ccccc1)(c1ccc(C(F)(F)F)cc1)C(Oc1nc(C)cc(C)n1)C(=O)O (configuration not stated),-4%,19%,9%,-18%
O=C(c1cc([N+](=O)[O-])ccc1N1CCOCC1)N1CCN(S(=O)(=O)c2ccc(F)cc2)CC1,7%,.,-2%,-5%
COc1ccc(N=N/C(=C\O)C(=O)c2cccs2)cc1,-8%,-10%,35µM*,-14%
CC1CCCCN1C(=S)NC(=O)c1ccccc1 (configuration not stated),-28%,.,-19%,-12%
Cc1ccc(NS(=O)(=O)c2cccc(Cl)c2Cl)cc1S(=O)(=O)N1CCCCC1,.,.,-7%,.
CN1CCc2cccc3c2[C@H]1Cc1ccc(O)c(O)c1-3,35µM*!,40µM*,1.4µM*!,38µM*!
O=C1CC(c2ccc(O[C@@H]3OC(CO)[C@@H](O)C(O)C3O)cc2)Oc2cc(O)ccc21 (some centres not stated),-8%,2%,0%,.
CCNC(=S)N1CCNC(=O)C1CC(=O)OC (configuration not stated),-22%,79µM*,-2%,-2%
CC1CN(C(=O)c2nn(C)cc2[N+](=O)[O-])CC(C)O1 (configuration not stated),-7%,14%,41%,12µM*
COCCCNc1nc(NCc2ccccc2OC)c2cnn(C)c2n1,0%,.,?,.
CCN1C(=O)N[C@@H](c2ccc(Br)cc2)C(C(=O)OC)=C1C,-2%,?,10%,-2%
CCC(=O)NC(c1ccc(OC)c(OC)c1)c1cc(Cl)c2cccnc2c1O (configuration not stated),2%,56µM*,-13%,-12%
CCNc1ncc2nc(-c3ccc(F)cc3)c(=O)n(C[C@H]3CCCO3)c2n1,-6%,28%,43%,.
